The record followed here is ChEMBL document CHEMBL1961873, “Compounds: GSK PKIS; Assays: Nanosyn kinase panel” (2012).

The term inhibition denotes the change of the read-out against control, counted positive when it falls.

Chain of Cyclin-dependent kinase 1 (Homo sapiens) (P06493 whole entry, looked up): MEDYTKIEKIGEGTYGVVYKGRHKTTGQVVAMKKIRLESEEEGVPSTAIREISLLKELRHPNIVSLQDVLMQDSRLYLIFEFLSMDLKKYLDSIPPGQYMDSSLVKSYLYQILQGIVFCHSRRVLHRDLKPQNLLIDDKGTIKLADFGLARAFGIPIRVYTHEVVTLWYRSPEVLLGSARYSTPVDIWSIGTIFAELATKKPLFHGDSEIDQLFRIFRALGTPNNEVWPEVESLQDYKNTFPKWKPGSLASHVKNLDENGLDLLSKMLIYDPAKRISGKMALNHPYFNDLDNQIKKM

One assay addresses Cyclin-dependent kinase 1 (Homo sapiens) (UniProt P06493). The note with it: at 0.1 µM.
In the case of `CN(c1ccc(NC(=O)Nc2c(Cl)cccc2Cl)cc1)c1ccnc(Nc2cccc(CS(C)(=O)=O)c2)n1`, the inhibition amounted to 0.58%.
Consider `CCS(=O)(=O)c1ccc(OC)c(Nc2ncc(-c3cccc(-c4ccccc4F)c3)o2)c1`, for which the inhibition was 0.67%.
Take `CS(=O)(=O)CCNCc1ccc(-c2ccc3ncnc(Nc4ccc(OCc5ccccc5)c(Br)c4)c3c2)o1`: the inhibition was -4.43%.
Consider `N#Cc1ccc(Oc2nccc(-c3c(-c4ccc(F)cc4)ncn3C3CCNCC3)n2)cc1`, for which the inhibition amounted to 0.28%.
On to `Fc1ccc(-c2ncn(C3CCNCC3)c2-c2ccnc(Oc3ccc4c(c3)OCO4)n2)cc1`, for which the inhibition came to 0.2%.
The same measure, in the same setting: next, `COc1cc(N2CCN(C(C)C)CC2)ccc1Nc1nc(Nc2ccc(F)cc2C(=O)NC[C@@H](O)CO)c2cc[nH]c2n1`: -2.84%; `O=C1NC(=O)C(c2cccc(Cl)c2)=C1Nc1ccc(Cl)c(C(=O)O)c1`: 0.24%; `NC(=O)c1cc(-c2ccncc2)cc(-c2ccccc2)c1N`: -0.45%.
As to `CS(=O)(=O)CCNCc1cc(-c2cc3c(Nc4ccc(OCc5cccc(F)c5)c(Cl)c4)ncnc3s2)cs1`, the inhibition stood at 2.55%.
In the case of `Cc1ccc(C(=O)NC2CCC2)cc1-c1ccc(C(=O)NCC2CC2)cc1`, the inhibition was found to be 0.42%.
Regarding `NC(=O)c1cc(-c2ccc(F)cc2)cc(-c2ccncc2)c1N`, the inhibition was 0.65%.
For `O=C(Nc1n[nH]c2cc(-c3ccccc3)ccc12)C1CC1`, the inhibition was 0.9%.
In the case of `O=C(Nc1n[nH]c2nc(-c3ccc(O)cc3)c(Br)cc12)C1CC1`, the inhibition is 24.2%.
As to `C/C(Nc1ccc(S(N)(=O)=O)cc1)=C1/C(=O)Nc2ccccc21`, the inhibition was 0.68%.
As for `O=C1Nc2ccccc2/C1=C/Nc1ccc(-n2cncn2)cc1`, the inhibition worked out at 1.97%.
Take `CCc1nccc2c1nc(-c1nonc1N)n2CC`: the inhibition was determined as 1.84%.
Consider `CCN(CC)Cc1ccc(Nc2nccc(-c3cnn4ncccc34)n2)cc1`, for which the inhibition is 36.3%.
Turning to `Fc1ccc(-c2ncn(C3CCNCC3)c2-c2ccnc(Oc3ccc(F)c(F)c3)n2)cc1`, the inhibition was -1.46%.
In the case of `C[C@@H](Oc1cc(-n2cnc3ccc(OCC4CCN(C)CC4)cc32)sc1C(N)=O)c1ccccc1Cl`, the inhibition was 1.74%.
Take `COc1ccc2cc(-c3c(-c4ccncc4)nc(-c4ccc([S+](C)[O-])cc4C)n3C)ccc2c1` (stereo not drawn): the inhibition was determined as 0.98%.
For the compound `CN1CCN(CCCNc2nc3ccc(Oc4ccc(NC(=O)Nc5cc(C(F)(F)F)ccc5F)cc4)cc3[nH]2)CC1`, the inhibition was -2.5%.
In the case of `Nc1nccc(-c2c(-c3ccc(F)cc3)ncn2C2CCC(O)CC2)n1` (stereo not drawn), the inhibition is 0.17%.
For `c1ccc(Oc2ccc(Nc3ncc(-c4ccccc4)o3)cc2)cc1`, the inhibition was 0.18%.
The same measure, in the same setting: next, `COc1ccc(-c2ccc3c(NC(=O)C4CC4)n[nH]c3n2)cc1`: 0.44%; `O=C(Nc1n[nH]c2nc(-c3ccco3)ccc12)C1CC1`: -0.24%; `CCS(=O)(=O)c1ccc(OC)c(Nc2ncc(-c3ccccc3Cl)o2)c1`: 0.87%.
Take `CN(C)c1ccc2c(c1)/C(=C/Nc1ccc(S(N)(=O)=O)cc1)C(=O)N2`: the inhibition is 6.23%.
For the compound `CN(C)CCCNc1nccc(-c2c(-c3ccc(F)cc3)nn3cc(C(F)(F)F)ccc23)n1`, the inhibition is -1.9%.
With `CCC(=O)Nc1ccc(C)c(-c2ccc(C(=O)NCC3CC3)cc2)c1`, the inhibition was found to be 2.88%.
Turning to `NS(=O)(=O)c1ccc(Nc2cc(-c3ccc(O)c(F)c3)n[nH]2)cc1`, the inhibition is 10.9%.
On the same count and under the same terms, next, `COc1cc2ncn(-c3cc(OCCc4ccccc4)c(C(N)=O)s3)c2cc1OC`: 0.36%; `Cc1ccc(C(=O)NC(C)C)cc1-c1ccc(C(=O)NCC2CC2)cc1`: 0.57%.
On to `NCc1ccc(-n2c(-c3nonc3N)nc3cnccc32)cc1`, for which the inhibition came to 3.12%.
As to `COc1cc(Nc2ncc3c(C)nc(-c4cccc(C(F)(F)F)c4)n3n2)cc(OC)c1OC`, the inhibition came out at 0.7%.

A further assay shares this target. The note with it: at 1 µM.
On to `CN(c1ccc(NC(=O)Nc2c(Cl)cccc2Cl)cc1)c1ccnc(Nc2cccc(CS(C)(=O)=O)c2)n1`, for which the inhibition was 3.72%.
Same read-out and setting: to `CCS(=O)(=O)c1ccc(OC)c(Nc2ncc(-c3cccc(-c4ccccc4F)c3)o2)c1` belongs 2.37%; to `CS(=O)(=O)CCNCc1ccc(-c2ccc3ncnc(Nc4ccc(OCc5ccccc5)c(Br)c4)c3c2)o1`, -2.83%; to `N#Cc1ccc(Oc2nccc(-c3c(-c4ccc(F)cc4)ncn3C3CCNCC3)n2)cc1`, 1.02%.
For `Fc1ccc(-c2ncn(C3CCNCC3)c2-c2ccnc(Oc3ccc4c(c3)OCO4)n2)cc1`, the inhibition was found to be 1.39%.
Regarding `COc1cc(N2CCN(C(C)C)CC2)ccc1Nc1nc(Nc2ccc(F)cc2C(=O)NC[C@@H](O)CO)c2cc[nH]c2n1`, the inhibition is -2.45%.
Take `O=C1NC(=O)C(c2cccc(Cl)c2)=C1Nc1ccc(Cl)c(C(=O)O)c1`: the inhibition is 2.57%.
Consider `NC(=O)c1cc(-c2ccncc2)cc(-c2ccccc2)c1N`, for which the inhibition stood at 1.56%.
For `CS(=O)(=O)CCNCc1cc(-c2cc3c(Nc4ccc(OCc5cccc(F)c5)c(Cl)c4)ncnc3s2)cs1`, the inhibition was determined as 0.45%.
`Cc1ccc(C(=O)NC2CCC2)cc1-c1ccc(C(=O)NCC2CC2)cc1`: the inhibition came out at 1.39%.
On the same count and under the same terms, next, `NC(=O)c1cc(-c2ccc(F)cc2)cc(-c2ccncc2)c1N`: 0.73%; `O=C(Nc1n[nH]c2cc(-c3ccccc3)ccc12)C1CC1`: 5.76%.
For the compound `O=C(Nc1n[nH]c2nc(-c3ccc(O)cc3)c(Br)cc12)C1CC1`, the inhibition was determined as 64.2%.
On to `C/C(Nc1ccc(S(N)(=O)=O)cc1)=C1/C(=O)Nc2ccccc21`, for which the inhibition is 14.5%.
On to `O=C1Nc2ccccc2/C1=C/Nc1ccc(-n2cncn2)cc1`, for which the inhibition turned out to be 10.6%.
On to `CCc1nccc2c1nc(-c1nonc1N)n2CC`, for which the inhibition is 2.9%.
The same measure, in the same setting: to `CCN(CC)Cc1ccc(Nc2nccc(-c3cnn4ncccc34)n2)cc1` belongs 68.1%; to `Fc1ccc(-c2ncn(C3CCNCC3)c2-c2ccnc(Oc3ccc(F)c(F)c3)n2)cc1`, 2.42%; to `C[C@@H](Oc1cc(-n2cnc3ccc(OCC4CCN(C)CC4)cc32)sc1C(N)=O)c1ccccc1Cl`, 3.79%.
Take `COc1ccc2cc(-c3c(-c4ccncc4)nc(-c4ccc([S+](C)[O-])cc4C)n3C)ccc2c1` (stereo not drawn): the inhibition worked out at 3.25%.
As to `CN1CCN(CCCNc2nc3ccc(Oc4ccc(NC(=O)Nc5cc(C(F)(F)F)ccc5F)cc4)cc3[nH]2)CC1`, the inhibition is -3.79%.
Same read-out and setting: to `Nc1nccc(-c2c(-c3ccc(F)cc3)ncn2C2CCC(O)CC2)n1` (stereo not drawn) belongs 5.68%; to `c1ccc(Oc2ccc(Nc3ncc(-c4ccccc4)o3)cc2)cc1`, 1.13%.
Still for that read-out and setting: to `COc1ccc(-c2ccc3c(NC(=O)C4CC4)n[nH]c3n2)cc1` belongs 4.03%; to `O=C(Nc1n[nH]c2nc(-c3ccco3)ccc12)C1CC1`, 2.61%.
On to `CCS(=O)(=O)c1ccc(OC)c(Nc2ncc(-c3ccccc3Cl)o2)c1`, for which the inhibition is 0.32%.
With `CN(C)c1ccc2c(c1)/C(=C/Nc1ccc(S(N)(=O)=O)cc1)C(=O)N2`, the inhibition was 33.9%.
On to `CN(C)CCCNc1nccc(-c2c(-c3ccc(F)cc3)nn3cc(C(F)(F)F)ccc23)n1`, for which the inhibition was determined as 1.74%.
Take `CCC(=O)Nc1ccc(C)c(-c2ccc(C(=O)NCC3CC3)cc2)c1`: the inhibition was determined as 2.38%.
For `NS(=O)(=O)c1ccc(Nc2cc(-c3ccc(O)c(F)c3)n[nH]2)cc1`, the inhibition is 51.7%.
`COc1cc2ncn(-c3cc(OCCc4ccccc4)c(C(N)=O)s3)c2cc1OC`: the inhibition came to 1.62%.
Consider `Cc1ccc(C(=O)NC(C)C)cc1-c1ccc(C(=O)NCC2CC2)cc1`, for which the inhibition is 2.57%.
On to `NCc1ccc(-n2c(-c3nonc3N)nc3cnccc32)cc1`, for which the inhibition came out at 10.5%.
Regarding `COc1cc(Nc2ncc3c(C)nc(-c4cccc(C(F)(F)F)c4)n3n2)cc(OC)c1OC`, the inhibition was determined as 6.83%.
